DT40 TDP1 no CPT: qHTS for Inhibitors of human tyrosyl-DNA phosphodiesterase 1 (TDP1): qHTS in cells in absence of CPT; DT40 Tdp1-/- hTDP1 cells, no CPT, ATP luminescence, 48 h; Potency, µM (series often up to 46.2 µM), most hits filed as inhibitors; actives 15% (n = 420,000); AID 686978, 2013; further: nearly all actives have a fitted effect of over 55% in size
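Growth of hTDP1-complemented DT40 Tdp1-knockout cells is measured by ATP luminescence after at least 48 hr compound exposure at 37 °C, with DMSO substituting for the 20 nM CPT used in the parallel screen.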
IL1B secr inh: blocks inflammasome-driven IL-1 beta release; THP-1 LPS/ATP IL-1B secretion, AlphaLISA, 16 h; stronger effect = lower value; activity change, % at 57.5 µM; actives 4.7% (n = 360,000); in the data active means activity change below about -50%; inconclusive means mostly about -30% to -49%
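THP-1 cells pretreated 1 hr with compounds (up to 57.5 uM final), then stimulated with LPS (250 ng/mL final) plus ATP (1.25 mM final); secreted IL-1B measured by AlphaLISA after 16 hr, decreased signal indicating inhibition.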
DT40 TDP1 CPT: DT40-hTDP1 cell growth loss with CPT; chicken DT40 Tdp1-/-;hTDP1 cells + 20 nM CPT, ATP luminescence, 48 h; Potency, µM (top dose mostly 46.2 µM), most hits filed as inhibitors; actives 12% (n = 420,000); AID 686979; further: nearly all actives have a fitted effect of over 55% in size
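Chicken DT40 Tdp1-/- cells stably complemented with human TDP1 were seeded at 400 cells/well in medium containing 20 nM camptothecin, exposed to pin-transferred compounds, and grown at 37 °C for at least 48 hr. Viability was read as ATP luminescence.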
HT1080 IDH1KD tx: toxicity to HT-1080 IDH1 knockdown cells (counter line); actives 2% (n = 360,000); HT-1080 IDH1 knockdown viability, ATP luminescence, 48 h; Potency, µM (top dose mostly 46.1 µM), hits mostly cytotoxic
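% activity derives from luminescence (CellTiter-Glo), normalised to DMSO and no-cell wells. HT-1080-IDH1KD cells, 750/well, had 48 h compound exposure at 37 °C.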
uPA generation: inhibitors of cell surface uPA generation; Potency, µM (titrated, usually from 38.3 µM), hits mostly inhibitors; cell surface uPA generation assay, qHTS; actives 0.31% (n = 330,000); active means well fitted inhibition curve with a large enough effect; inconclusive means small, poorly fitted or top-dose-only effect; inactive means no such curve, though single readings can be large or run the other way; tested in mouse RAW 264.7 cells; further: nearly all actives have a fitted effect of over 55% in size
HT1080NT lethal: kills 2HG-producing HT-1080-NT fibrosarcoma cells; AID 686970; HT-1080-NT fibrosarcoma viability, CellTiter-Glo ATP luminescence, 48 h; Potency, µM (titrated, usually from 46.1 µM), hits mostly cytotoxic; actives 1.6% (n = 360,000);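 further: NT is the 2HG producing partner of a matched IDH1 knockdown line; nearly all actives have a fitted effect of over 55% in size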
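Viability by CellTiter-Glo luminescence after 48 h compound exposure at 37C of HT-1080-NT cells (750/well, RPMI, 5% FBS). % activity scaled between DMSO wells and medium-only wells, then curve-fitted and categorized by curve class.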
Hits are given with their value; n = inactive; u = inconclusive; x = not tested or not shown; [ ] = dose if it differs, or a comment. Rows were chosen to be rich in hits. Some 19% of all compounds tested hit in one or more screens of this group. Unless noted, the call rests on the fitted dose curve; in most records, active means well fitted curve in the direction sought with a large enough effect; inconclusive means small, poorly fitted or top-dose-only effect, or another doubt; inactive means no such curve, though single readings can be large; an effect the other way counts as inactive or inconclusive.

SMILES | DT40 TDP1 no CPT | IL1B secr inh | DT40 TDP1 CPT | HT1080 IDH1KD tx | uPA generation | HT1080NT lethal
COc1ccc(NC(=O)C(=O)NCCc2sc(-c3ccc(Cl)cc3)nc2C)cc1 | n | x | n | x | x | x
CC(C)(C)CC(C)(C)N=C1Nc2ccccc2NC12C[C@H]1CCC(=O)N3CC[C@@H](C2)[C@@H]13 (some centres not stated) | u | n | u | n | n | n
O=C(Nc1ccc2nc(SCC(=O)N3CCCC3)sc2c1)c1ccccc1 | n | x | n | x | x | x
Cc1ccc(NC(=O)COc2ccccc2)c(NC(=O)c2ccccc2C)c1 | 21µM | n | u | n | n | n
CCCCNC(=O)C[C@@H]1C[C@@]2(C(=O)OC)CCCCC=C2N(Cc2ccc(Cl)cc2Cl)C1=O | 16µM | n | u | n | x | u
O=C(Cc1c[nH]c2ccccc12)Nc1ccc(N2CCOCC2)cc1 | n | n | n | n | n | n
COC(=O)c1cc(S(=O)(=O)NCc2ccccc2OC)cn1C | 8.2µM | n | u | n | n | n
CCCCC(=O)Oc1c(S(=O)(=O)c2ccccc2)c(C)nn1C(C)(C)C | u | -77 | n | u | n | u
CCCOc1ccc(C2=CSC3=NCCN23)cc1[N+](=O)[O-] | u | n | u | n | n | n
CCOC(=O)CSc1ccc2nnc(CCNS(=O)(=O)c3ccccc3)n2n1 | n | n | n | n | n | n
O=C1[C@H](Cc2ccccc2)NC/C=C\C[C@@H](c2ccc(Cl)cc2)N1Cc1ccccc1 | 11.2µM | x | 12.6µM | x | x | x
Cc1ccc(NC(=O)CCC(=O)N2CCC(C)CC2)c([N+](=O)[O-])c1 | n | n | n | n | n | n
C#CCOCCOCCOCCNc1nc(N2CCN(C(=O)[C@H]([C@@H](C)CC)n3cc(CCCCN)nn3)CC2)nc(N2CCN(C(=O)[C@H]([C@@H](C)CC)n3cc(CCCN=C(N)N)nn3)CC2)n1 | n | n | n | n | n | n
CCNc1ncc2nc(-c3cn(C)c4ccccc34)c(=O)n(Cc3ccc(F)cc3)c2n1 | n | x | n | x | x | x
Cc1cnc(-n2ncc(C(=O)NCCc3cccnc3)c2C)nc1-c1ccc(F)cc1 | u | x | n[9.04 µM] | x | x | x
C[C@@H]1CN([C@@H](C)CO)C(=O)CCCn2nncc2CO[C@@H]1CN(C)S(=O)(=O)c1cn(C)cn1 | n | n | n | n | x | n
COc1ccc(CCNC(=O)c2cnc3sc(N4CCOCC4)nn3c2=O)cc1OC | n | x | n | x | x | x
CC(=O)Nc1ccc(CNc2nc3cc(-c4ccsc4)sc3c(=O)n2C)cc1 | u | n | n | n | x | n
COc1cc(NC(=O)c2cc(Br)cc(C)c2OC)ccc1NC(=O)C(C)C | 23µM | n | u | n | n | n
CC(C)CC(=O)N1CC=CC[C@@H](c2ccc(Cl)cc2)N(Cc2ccc(Cl)cc2)C(=O)[C@@H]1Cc1ccccc1 | 13µM | n | 14.6µM | n | n | n
CC[n+]1oc(-c2ccccc2)cc1C | n | n | n | n | n | n
COc1cc2c(cc1OC)C(C)N(Cc1ccc3c(c1)OCO3)CC2 (configuration not stated) | 18.4µM | n | u | n | u | n
Cc1ccc(C)c(OCc2cc(C(=O)N3CC[C@@H]4CCCC[C@H]4C3)no2)c1 | 26µM | n | u | n | n | n
CCc1ccc(C(C(=O)NC2CCCC2)N(C(=O)/C=C/C(=O)Nc2cc(C)on2)c2ccccc2C)cc1 (configuration not stated) | 16µM | -63 | 16µM | n | n | n
Cc1ccc(C)c(OCc2cc(C(=O)N3CCN(C4CCCCC4)CC3)no2)c1 | u | n | u | n | x | n
SMILES | DT40 TDP1 no CPT | IL1B secr inh | DT40 TDP1 CPT | HT1080 IDH1KD tx | uPA generation | HT1080NT lethal
CCOc1ccc(N(CC(=O)Nc2ccccc2CC)S(=O)(=O)c2c(C)noc2C)cc1 | 3.66µM | x | 4.61µM | x | x | x
COc1ccc(C(CNC(=O)c2cccc(S(=O)(=O)N3CCc4ccccc43)c2)N(C)C)cc1 (configuration not stated) | 10.3µM | -74.9 | u | n | n | n
CCCN1Cc2cccc(C(=O)Nc3ccc(C(C)=O)cc3)c2C1=O | n | x | n | x | x | x
CSc1cccc(NC(=O)C2CCN(S(=O)(=O)c3ccc4c(c3)NC(=O)CO4)CC2)c1 | u | u | u | n | n | n
CN(Cc1ccccc1)C(=O)c1cccc(NC(=O)Cc2ccc(NC(=O)C3CCN(S(=O)(=O)c4cccc([N+](=O)[O-])c4)CC3)cc2)c1 | n | n | n | n | n | n
Cc1noc(C)c1CSCC(=O)N(C)CC(=O)Nc1ccc(F)c(F)c1F | n | n | n | n | n | n
CCN1CCN(c2ncc3c(n2)CCN(Cc2ccc(OC)c(OC)c2)C3)CC1 | n | x | n | x | x | x
COc1ccc(S(=O)(=O)Nc2ccc3c(c2)C(=O)N([C@H](C)CO)C[C@H](C)[C@@H](CN(C)C(=O)Nc2ccc(C(F)(F)F)cc2)OCCCC[C@H](C)O3)cc1 | 23.1µM | u | u | n | x | n
Cn1nc(CC(=O)NC2CCCCCC2)c2ccccc2c1=O | 18µM | n | 18µM | n | n | n
CCCc1ccc(OC(=O)c2ccc(O)cc2Cl)cc1 | u | -84 | u | u | n | u
Cc1ccc(Cl)cc1N1CCN(CCNC(=O)Nc2ccc(Cl)cc2)CC1 | u | x | 12µM | x | x | x
CN(C)S(=O)(=O)Oc1cccc(C(=O)Nc2ccc(Cl)cc2)c1 | 12µM | -63 | 8.2µM | u | n | n
COc1ccccc1OCCn1c(-c2ccc(Br)cc2)nc2ccccc2c1=O | n | x | n | x | x | x
O=C(CC(C(=O)O)c1ccc(Cl)cc1Cl)c1ccc(Cl)cc1 (configuration not stated) | n | n | n | n | n | n
Cc1cccc2cc(CN(CC3CCCO3)C(=O)c3cccc(F)c3)c(N(C)C)nc12 (configuration not stated) | n | x | n[9.04 µM] | x | x | x
Nn1c(SCc2cc([N+](=O)[O-])cc3c2OCOC3)nnc1-c1cccnc1 | n | n | n | n | n | n
CCCCCCN1C[C@@H](O)[C@H](n2cc(C3CC3)nn2)C[C@@H]1c1ccc(Cl)cc1 | u | n | 26µM | u | x | n
CCOC(=O)c1nc(Nc2ccc(Nc3ccccc3)cc2)c2ccccc2n1 | 7.31µM | -64.8 | 13µM | u | u | n
CC1=C(C(=O)OCC2CCCO2)C(c2ccccc2Cl)NC(=O)N1 (configuration not stated) | n | n | n | n | n | n
CN(C)CCCNC(=S)N1CCC(C(=O)c2ccc(Cl)cc2)CC1 | 16.4µM | n | 23.1µM | n | x | n
CC(=O)N1CCc2c(sc3c2c(=O)n(Cc2ccccc2)c(=O)n3Cc2ccccc2Cl)C1 | 23µM | x | u | x | x | x
Cc1ccc(OCc2nnc(-c3ccc(Cl)cc3)o2)cc1 | n | n | n | n | n | n
CCOC(=O)C1CCCN(C(=O)c2ccc3c(c2)N(C)C(=O)/C(=C/c2ccccc2Cl)S3)C1 (configuration not stated) | 18.4µM | -68.0 | u | n | n | n
COc1ccc(N(CC(=O)Nc2cc([N+](=O)[O-])ccc2C)S(C)(=O)=O)cc1OC | n | n | u | n | n | n
C[C@@H]1CN([C@@H](C)CO)S(=O)(=O)c2ccc(C#Cc3cccc(F)c3)cc2O[C@@H]1CN(C)CC1CC1 | u | n | u | n | x | n

Source: PubChem
